The text below walks through data of PubChem BioAssay (NCATS).

“And” between values parts separate entries of the source, which are not always exact repeats. Equal values may be shown once. Inconclusive results are not listed. The source made the active and inactive calls. Unless noted, calls follow the shape of the dose curve; as a rule, active = well fitted curve in the direction sought with a large enough effect; inconclusive = small, poorly fitted or top-dose-only effect, or another doubt; inactive = no such curve, though single readings can be large; an effect the other way counts as inactive or inconclusive.

The nature of assay [1]: qHTS assay for cell viability of the p53RE-bla HCT-116 cell line (AID 743292). Also: % is scaled to controls: 0 for no effect and ±100 for the full control effect; nearly all actives have a fitted effect of over 55% in size. In short, it runs like this:
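Compound-exposed HCT-116 (p53RE-bla) cells, 4,000 per well, were kept 16 h at 37 C following a 5 h preincubation. Cell number was estimated from total ATP by CellTiter-Glo luminescence read after 30 min at room temperature.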

A short description of assay [2]: qHTS assay for measurement of the activity of small molecule inhibitors on Zika virus induced Caspase-3 activity in human iPSC derived neural progenitor cells (hNPCs) (AID 1224857). Also: % of control where 0% means no effect; nearly all actives have a fitted effect of over 65% in size. A digest of the protocol: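 Quantitative HTS format: human iPSC neural progenitors, 1 h compound pretreatment, ZIKV 2 FFU/cell for 6 h at 37 C. Percent inhibition derived from luminescent caspase-3/7 signal between uninfected and infected controls.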
For orientation: Quantitative high-throughput screening tests each substance at several concentrations.

A short description of assay [3]: qHTS assay for measurement of the activity of small molecule inhibitors on Zika virus induced Caspase-3 activity in human astrocytoma cells (AID 1224859).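 Also: plate controls were ZIKV-infected untreated cells for no effect and uninfected cells for full effect.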 A digest of the protocol: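 Readout is luminescence from Caspase-Glo 3/7 added after a 6 h ZIKV infection (2 FFU/cell) of compound-pretreated (1 h) SNB-19 cells; data expressed as % inhibition versus uninfected and infected wells.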

A short description of assay [4]: qHTS profiling for inhibitors of Plasmodium falciparum (3D7) proliferation (AID 743322).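 Also: infected erythrocytes exposed to compound for 72 h before lysis; 100% = DMSO vehicle wells and 0% = 0.29 µM artemisinin.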 Particulars: P. falciparum 3D7 proliferation; at 28.7 µM (top of the series) unless noted. A digest of the protocol:
(§1)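 Parasite DNA was quantified by SYBR Green I fluorescence (ex 485, em 535 nm) after overnight lysis in saponin/Triton buffer at room temperature. Cultures at 0.3% parasitemia and 2.5% hematocrit were first exposed to compound for 72 h at 37 C; signals were normalised to artemisinin (0.29 uM) and vehicle wells.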

Assay [5] can be described thus: qHTS profiling for inhibitors of Plasmodium falciparum (DD2) proliferation (AID 743323; call rule not given here). Particulars: lower = more inhibition; at 28.7 µM (top of the series) unless noted. A digest of the protocol: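 1536-well qHTS; infected RBCs 0.3% parasitemia/2.5% Hct final; cpd 72 h 37 C 5% CO2; lysis buffer + SYBR Green I, o/n RT dark; FI 485/535; norm. to 0.29 uM artemisinin and DMSO, plate-stack corrected.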

Assay [6] in a line: qHTS profiling for inhibitors of Plasmodium falciparum (HB3) proliferation (AID 743324).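 Also: 100% = DMSO vehicle wells and 0% = artemisinin-treated control wells.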 As to conditions: Plasmodium falciparum HB3 blood-stage proliferation; at 28.7 µM (top of the series) unless noted. A digest of the protocol:
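SYBR Green fluorescence (485 ex/535 em) of lysed cultures, incubated overnight at room temperature in the dark, quantifies parasite DNA. Infected erythrocytes at 0.3% parasitemia and 2.5% hematocrit were exposed 72 h; values normalized to DMSO and 0.29 uM artemisinin controls.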

Assay [7] can be described thus: qHTS profiling of the MIPE4 collection as inhibitors of Plasmodium falciparum (3D7) proliferation (AID 743344; call rule not given here;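 also: scaled between DMSO vehicle wells and 0.29 µM artemisinin as full inhibition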). As to conditions: P. falciparum 3D7 in erythrocytes, SYBR Green DNA fluorescence, 72 h; at 28.5 µM (top of the series). A digest of the protocol:
as §1

Assay [8] can be described thus: qHTS profiling of the MIPE4 collection as inhibitors of Plasmodium falciparum (DD2) proliferation (AID 743345; call rule not given here). Particulars: P. falciparum Dd2 in erythrocytes, SYBR Green DNA, 72 h; at 28.5 µM (top of the series). A digest of the protocol: as §1
Assay [9] is described as follows: qHTS profiling of the MIPE4 collection as inhibitors of Plasmodium falciparum (DD2) proliferation (Rep 2) (AID 743346; call rule not given here). Particulars: P. falciparum Dd2 in erythrocytes, SYBR Green DNA, 72 h; at 28.5 µM (top of the series). In short, it runs like this:
as §1

Assay [10] can be described thus: qHTS profiling of the MIPE4 collection as inhibitors of Plasmodium falciparum (HB3) proliferation (AID 743347; call rule not given here;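 also: plate controls were DMSO vehicle wells for no effect and artemisinin wells for full effect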). As to conditions: P. falciparum HB3 in erythrocytes, SYBR Green DNA, 72 h; at 28.5 µM (top of the series). A digest of the protocol: as §1

As for `CCCc1c(OCCCCc2nn[nH]n2)ccc(C(C)=O)c1O`, the Potency result in assay [1] was “inactive”. In addition, the call in assay [2] and in assay [3] was inactive.
Consider `O=C1NS(=O)(=O)c2ccccc21`, for which the Potency result in [1] was “inactive”. Also, the outcome in assay [2] and in assay [3] was inactive.
Turning to `CCCCC(CC)COC(=O)c1ccccc1O` (centres undefined), in [1], the Potency result is “inactive”. Moreover, the outcome in assay [2] and in assay [3] was inactive.
`O=C1Nc2ccc(Cl)cc2[C@@](C#CC2CC2)(C(F)(F)F)O1`: in [4], the remaining parasite growth % (stronger effect = lower value) came out at 6.68% [at 57.5 µM]. Moreover, in assay [5], the activity, percent of control worked out at 22.7% [at 57.5 µM]. The remaining proliferation (% of control), lower = more inhibition in assay [6] worked out at 11.8% [at 57.5 µM]. In addition, the outcome in assay [2] and in [3] was inactive.
On to `NCCNCCNCCNCCN`, for which, in assay [1], the Potency result is “inactive”. Also, the activity change, negative = inhibition in assay [2] was -1.07% [at 9.06 µM] (inactive); in assay [3], 14.1% [at 9.06 µM] (inactive).
With `CC(=O)O[C@@]12CO[C@@H]1C[C@H](O)[C@@]1(C)C(=O)[C@H](O)C3=C(C)[C@@H](OC(=O)[C@H](O)[C@@H](NC(=O)OC(C)(C)C)c4ccccc4)C[C@@](O)([C@@H](OC(=O)c4ccccc4)[C@H]21)C3(C)C`, the remaining parasite growth % (stronger effect = lower value) in assay [4] was 7.64% and -0.123%. Also, in assay [5], the activity, percent of control is 14.2% and 11.9%. Also, the remaining proliferation (% of control), lower = more inhibition in [6] was 0.549% and 1.1%. Besides, the compound was called inactive in [2] and in [3].
Take `CC12CCC(CC1)C(C)(C)O2`: the Potency entry in [1] is “inactive”. In addition, the result in assay [2] and in [3] was inactive.
For the compound `Cc1cccc(C)c1NC(=O)CN(CC(=O)O)CC(=O)O`, in assay [3], the compound was classed as inactive.
Regarding `CC(O)CN(CCN(CC(C)O)CC(C)O)CC(C)O` (centres undefined), the Potency entry in assay [1] is “inactive”. Also, the compound was called inactive in assay [2] and in assay [3].
With `CC1(C)[C@@H]2CC[C@@]1(C)C(=O)C2`, the Potency result in [1] is “inactive”. For the same compound, the compound was called inactive in assay [2] and in [3].
For the compound `CCN(CC)CCNC(=O)c1cc(Cl)c(N)cc1OC`, in [3], the call was inactive.
In the case of `CSc1ccc2c(c1)N(CCC1CCCCN1C)c1ccccc1S2` (centres undefined), the parasite growth, % of DMSO control in [7] turned out to be 12.9%. For the same compound, in [8], the parasite growth remaining, % of DMSO control (lower = more inhibition) was 10.4%. This compound showed a parasite growth, % of control (lower = inhibition) in [9] of 30.8%. The compound also registered a growth, % of control in assay [10] of 4.65%. In addition, the outcome in assay [2] and in assay [3] was inactive.
